According to PubChem BioAssay (NCI):
Compounds without any hit were thinned out: in the full panel of roughly 83,000, 20% have a hit.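 Interpretation: 100, growth as untreated; towards 0, rising growth inhibition; 0, no net growth; 0 to -100, cell death. Compounds scoring below 10 were considered active.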 Values without a mark were called inactive. Calls of active or inactive are those of the source.

tested on: MDA-MB-468 breast; assay: NCI-60 one-dose screen, 48 h (100 = growth as untreated, 0 = no growth, -100 = all killed); settings: 10 µM unless noted

SMILES	growth
COc1ccc(-c2nc3cc(C(=O)NCc4ccccc4)ccc3n2C2CCCCC2)cc1	98.4%
Oc1ccc(-c2nc3ccccc3s2)cc1CN(Cc1ccccn1)Cc1ccccn1	13.6%
COc1ccc(/C=C/C(=O)c2ccc(B(O)O)cc2)cc1O	66.8%
COc1cc(NC(=O)c2cc(O)c(CC=C(C)C)c(O)c2)cc2c1O[C@]1(C)CC[C@@H](O)C(C)(C)[C@H]1C2	30.8%
COc1ccc(C2=Cn3c(CCC(=O)c4nc5ccccc5[nH]4)nnc3SC2)cc1	77.4%
O=C(O)/C=C\C(=O)Nc1ccc2c(c1)Cc1cc(F)ccc1-2	109%
Cc1oc2nc[nH]c(=O)c2c1C(=O)/C=C/c1ccc(Cl)cc1Cl	86.7%
O=C1C=CC(=O)c2c1nc1n2CCCC1	90.2%
CN1CC(c2ccc(Br)cc2)C(C(=O)c2ccc(Br)cc2)C12C(=O)Nc1ccccc12 (stereo not given)	81.4%
CN(C)c1ccc(-c2ccc3[nH]c(=O)nc(-c4ccc(F)cc4)c3c2)cn1	1.22% (active)
COc1cc2c(cc1O)CC[C@@H]1[C@@H]2CC[C@]2(C)[C@@H](OCCCN(C)C)CC[C@@H]12	-58.5% (active)
Cc1ccc(-c2nc([P+](c3ccccc3)(c3ccccc3)c3ccccc3)c(N3CCOCC3)o2)cc1	-27.6% (active)
CCn1c(=S)[nH]c2c(=O)n(C)c(=O)n(C)c21	100%
COc1cc(-c2ccc3c(c2)NC(=O)/C3=C\c2ccc[nH]2)ccc1O	16.6%
Nc1c(C(=O)Nc2ccccn2)sc2nc3c(cc12)CCCCC3	27.7%
NC1[C@H]2CN(c3cnc(C(=O)Nc4cc(F)cc5cccnc45)cn3)C[C@@H]12 (stereo not given in full)	3.36% (active)
C=CCn1c(C)nc2ccc(Nc3nc(Nc4ccc5nc(C)n(CC=C)c5c4)c4ccccc4n3)cc21	-92.8% (active)
CCCCCCCCCCCCCCCC(N)c1ccccc1 (stereo not given)	-82.2% (active)
CCOC(=O)c1cnn(CC(C)O)c1NC(=O)NCc1ccccc1C(F)(F)F (stereo not given)	103%
Cn1c(=O)c2nc(SCc3ccccc3)n(C)c2n(C)c1=O	103%

SMILES	growth
CC(C)C1(C(C)C)NC(=O)NC1=O	101%
O=C1/C(=C/c2ccccc2F)CN(C(=O)C(Cl)Cl)C/C1=C\c1ccccc1F	-32.4% (active)
Cc1ccc(S(=O)(=O)OCCCOS(=O)(=O)c2ccc(C)cc2)cc1	100%
COc1cc(/C=N/NC(=O)c2cnn3c2NC(c2ccccc2)C3)ccc1OCc1ccccc1 (stereo not given)	1.21% (active)
S=C=Nc1ccc(N2CCOCC2)cc1	87%
COc1ccc(Nc2ccc3ccccc3c2)cc1	-2.03% (active)
O=C1C(Cl)=C(Nc2ccccn2)C(=O)c2ccccc21	37.1%
Cc1cc2nc(CC(=O)c3cccc([N+](=O)[O-])c3)c(=O)[nH]c2cc1C	85.1%
C=C1C(=O)O[C@H]2[C@H]1CC/C(COC(=O)NCc1c[nH]c3ccc(Br)cc13)=C\CC[C@@]1(C)O[C@@H]21	-58% (active)
CCCCCCCCCCCCCCCCCC(=O)[O][Sn]([CH2]CCC)([CH2]CCC)[CH2]CCC	-96.2% (active)
Cc1ccc2sc3c(NCCCN)nc4ccccc4c3c(=O)c2c1	-6.52% (active)
c1ccc(Sc2ncccn2)nc1	97%
O=C(Nc1ccccc1C(=O)NCC1CC1)c1cccs1	102%
Cc1cc(C)cc(S(=O)(=O)n2ccc(-c3ccc4c(c3)CCC(C)(C)O4)n2)c1	54.6%
NCC(O)C(O)C(O)C(O)CO (stereo not given)	98.7%
Cc1ccc(Cl)cc1N1CCN(C(=O)[C@@H]2C[C@@H]2c2ccc(F)cc2)CC1	75.3%
COc1ccc(C(=O)C/C(=C\c2ccc(O)c(OC)c2)C(=O)NN)cc1	27.6%
CCN1CCN(c2nc(C)cc(N(CCNc3ccnc4cc(Cl)ccc34)Cc3ccc4c(c3)OCO4)n2)CC1	-65.3% (active)
C/C=C/[C@@H]1C=C[C@@H]2C[C@H](C)CC[C@H]2[C@]1(C)/C(O)=C1/C(=O)[C@H](CO)N(C)C1=O	65.5%
N#CCCN=Nc1c(O)[nH]c2ccc(F)cc12	98.9%
